# Source: paper PMC5540273 (PLoS ONE, 2017)
# Columns and labels:
# Settings in all cases: concentration: 1 μM, replicates: in singlicate; n = 1
# LCK = tested on: LCK
# LIMK1 = tested on: LIMK1
# LIMK2 = tested on: LIMK2
# LKB1 = tested on: T1, LKB1
# T1 construct: gene STK11
# LOK = tested on: T2, LOK
# T2 construct: gene STK10
# LRRK2 = tested on: LRRK2
# LTK = tested on: LTK
# LYN = tested on: LYN
# LZK = tested on: T3, LZK
# T3 construct: gene MAP3K13
# MAK = tested on: MAK
# MAP3K15 = tested on: MAP3K15
# MAP3K1 = tested on: MAP3K1
# MAP3K2 = tested on: MAP3K2
# MAP3K3 = tested on: MAP3K3
# MAP3K4 = tested on: MAP3K4
# MAP4K2 = tested on: MAP4K2
# MAP4K3 = tested on: MAP4K3
# MAP4K4 = tested on: MAP4K4
# MAP4K5 = tested on: MAP4K5
# MAPKAPK2 = tested on: MAPKAPK2
# 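Also: KINOMEscan kinase panel screen.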
Compound,%Inh (LCK) [%],%Inh (LIMK1) [%],%Inh (LIMK2) [%],%Inh (LKB1) [%],%Inh (LOK) [%],%Inh (LRRK2) [%],%Inh (LTK) [%],%Inh (LYN) [%],%Inh (LZK) [%],%Inh (MAK) [%],%Inh (MAP3K15) [%],%Inh (MAP3K1) [%],%Inh (MAP3K2) [%],%Inh (MAP3K3) [%],%Inh (MAP3K4) [%],%Inh (MAP4K2) [%],%Inh (MAP4K3) [%],%Inh (MAP4K4) [%],%Inh (MAP4K5) [%],%Inh (MAPKAPK2) [%]
FC(F)(F)c1ccc(/C=C/c2cncnc2Nc2ccc3[nH]c(Cc4ccccc4)nc3c2)cc1 [GW709199],9,0,0,0,13,0,0,1,0,18,0,0,0,1,15,0,0,0,0,3
Oc1cc(Nc2ccnc3cc(I)ccc23)ccc1F [GW552771],78,8,0,0,0,55,4,20,9,22,11,7,9,0,0,0,0,67,100,24
COc1cc(Nc2nccc(N3CCC(NC(=O)Nc4cccc(C(C)=O)c4)C3)n2)cc(OC)c1OC (centres unmarked) [GSK1379753],15,51,43,0,20,0,100,60,0,30,0,1,22,0,0,8,0,3,0,0
O=C(Nc1n[nH]c2cc(-c3ccoc3)ccc12)C1CC1 [SB-738481],0,14,22,0,0,0,13,11,0,3,10,0,3,50,17,2,0,10,0,0
CN1CCN(Cc2cccc(-c3ccc4c(Nc5ccc(Oc6ccccc6)cc5)ccnc4c3)c2)CC1 [GW578342],95.2,0,0,12,21,0,38,58,0,27,0,0,0,0,15,0,0,0,0,3
Cc1ccc(S(=O)(=O)Nc2ccc(Nc3nccc(Nc4cccc5[nH]ncc45)n3)cc2)cc1 [GSK581271],39,13,0,0,0,23,10,0,0,12,0,5,3,0,7,0,34,0,0,0
Cc1cccc(Nc2nc(N[C@H]3CCNC3)ncc2C(N)=O)c1.Cl [GSK2197149],40,0,0,8,0,56,0,26,0,11,0,0,88,60,45,88,40,73,33,0
C[C@@H]1CC[C@@H](C(=O)Nc2ccccc2)CN1c1cc(-c2ccc3c(N)n[nH]c3c2)nc(N)n1 [GSK2286062],2,0,3,20,0,0,0,0,0,22,46,0,16,0,4,3,0,0,0,0
O=C(Nc1ccccc1F)NC1CCN(c2ccnc(Nc3ccc(F)cc3)n2)CC1 [GSK1379800],5,0,28,0,0,0,0,0,21,23,0,13,0,0,0,0,0,0,0,6
CN(C)S(=O)(=O)c1cc(-c2ccc3nccc(-c4cccc(S(N)(=O)=O)c4)c3c2)cnc1N [GSK1669921],7,86,5,0,0,27,39,0,0,19,23,6,0,0,0,13,5,0,0,19
